An excerpt weighted towards active compounds, which were near 10% of everything screened.
GLS inh = qHTS for Inhibitors of Glutaminase (GLS); actives 0.21% (n = 410,000); Potency, µM (doses to about 45.5 µM), for the others: at the top dose activity change, negative = inhibition, hits mostly inhibitors; AID 624170, 2012; GLS enzymatic activity, qHTS titration; further: on the % scale 0 is the no-effect control and ±100 the full control effect
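Compounds were pin-transferred onto hKGA, after which L-glutamine (1 mM solution) and a detection mix of glutamate oxidase, HRP and Amplex Red were added. Initial and 30 min RT fluorescence reads were collected.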
HP1b chromo inh = HTS for Inhibitors of HP1-beta Chromodomain Interactions with Methylated Histone Tails | Chromobox protein homolog 1 (Homo sapiens), P83916 | AlphaScreen HP1-beta / biotin-H3K9me3 peptide binding | Potency, µM (titrated, usually from 114 µM), inactives show top-dose activity change, negative = inhibition, actives largely listed as inhibitors | actives 0.56% (n = 390,000) | AID 540317, 2011; further: nearly all actives have a fitted effect of over 70% in size
Target sequence (P83916 whole entry, looked up): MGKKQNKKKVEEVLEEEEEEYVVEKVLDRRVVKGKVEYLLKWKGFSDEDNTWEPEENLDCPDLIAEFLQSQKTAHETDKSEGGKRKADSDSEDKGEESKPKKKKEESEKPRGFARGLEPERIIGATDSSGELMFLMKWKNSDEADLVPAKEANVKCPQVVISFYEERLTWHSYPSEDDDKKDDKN
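HP1-beta protein (50 nM final) preincubated 30 min at room temperature with biotinylated H3(1-18)K9me3 peptide (50 nM) in PBS pH 7.4, 0.01% Tween-20, then compound added for 30 min. AlphaScreen streptavidin donor/nickel chelate acceptor beads (10 ug/mL final), 30 min dark, luminescence read.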
BAZ2B inh = qHTS Assay for Inhibitors of BAZ2B. AlphaScreen BAZ2B-H3K14Ac peptide displacement. actives 4.4% (n = 360,000). Potency, µM (top dose mostly 114 µM), for the others: at the highest dose activity change, negative = inhibition, actives largely listed as inhibitors. AID 504333, 2011; further: on the % scale 0 is the no-effect control and ±100 the full control effect; nearly all actives have a fitted effect of over 60% in size
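BAZ2B 50 nM plus b-H3(5-23)K14Ac 50 nM, PBS pH 7.4/0.01% Tween-20, 30 min RT; compound added (max 110 uM), 30 min RT; streptavidin donor/Ni-chelate acceptor beads 10 ug/mL final, 20 min dark; AlphaScreen read.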
JMJD2A Tudor inh = qHTS Assay for Inhibitors of JMJD2A-Tudor Domain; actives 4.4% (n = 390,000); AlphaScreen JMJD2A-Tudor / H3K4me3 peptide binding; Lysine-specific demethylase 4A (Homo sapiens), O75164; Potency, µM (titrated, usually from 114 µM), for the others: at the highest dose activity change, negative = inhibition, hits mostly inhibitors; further: on the % scale 0 is the no-effect control and ±100 the full control effect; nearly all actives have a fitted effect of over 50% in size
G9a inh = qHTS Assay for Inhibitors of Histone Lysine Methyltransferase G9a. Histone-lysine N-methyltransferase EHMT2 (Homo sapiens), Q96KQ7. G9a H3K9 monomethylation, AlphaScreen, 2 h. Potency, µM (doses to about 102 µM), for the others: at the top dose activity, negative = inhibition, actives largely listed as inhibitors. actives 8.8% (n = 350,000). AID 504332, 2011; further: on the % scale 0 is the no-effect control and ±100 the full control effect; nearly all actives have a fitted effect of over 75% in size
Target sequence (Q96KQ7 913-1193 limits assumed): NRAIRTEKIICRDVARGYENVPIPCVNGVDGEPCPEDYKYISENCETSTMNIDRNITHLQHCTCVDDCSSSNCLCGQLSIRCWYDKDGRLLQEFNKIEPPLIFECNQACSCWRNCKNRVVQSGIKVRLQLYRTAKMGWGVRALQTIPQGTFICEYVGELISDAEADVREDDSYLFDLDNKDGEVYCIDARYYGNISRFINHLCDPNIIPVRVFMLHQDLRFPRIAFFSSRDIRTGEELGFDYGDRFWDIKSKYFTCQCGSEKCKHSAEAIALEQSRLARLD
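Using a bead-based AlphaScreen, monomethylated H3K9 product from 2 h room-temperature reactions (G9a 20 nM, peptide 500 nM, SAM 20 uM) was detected with 0.5 ug/mL rabbit anti-H3K9me1 antibody.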
Starred values were filed as active, the others as inactive; ? = inconclusive; . = no result given; [ ] = another dose, or the depositor's remark. The call rests on the fitted dose curve; in most records, active means well fitted curve in the direction sought with a large enough effect; inconclusive means small, poorly fitted or top-dose-only effect, or another doubt; inactive means no such curve, though single readings can be large; an effect the other way counts as inactive or inconclusive. Potency means the concentration at half of the fitted maximal effect.

SMILES	GLS inh	HP1b chromo inh	BAZ2B inh	JMJD2A Tudor inh	G9a inh
Cc1cc(C)c(C)c(S(=O)(=O)Nc2ccccc2N2CCOCC2)c1C	2.5%	43.7%	.	-2.9%	.
COc1ccc(C2(C)CC(C)(C)Nc3ccccc32)cc1 (centres undefined)	-7.0%	?	?	50.1µM*	-2.4%[0.501 µM]
CC(C)Cn1c(N)c(C(=O)COC(=O)/C=C/c2ccccc2)c(=O)n(C)c1=O	0.9%	11.3%	-12.1%	-19.9%	?
O=C(COc1ccc(Cl)cc1)Nc1nc(-c2ccncc2)cs1	-6.9%	?	-17.4%	-31.5%	7.94µM*
O=C(COc1ccc(F)cc1)OCc1cc(=O)n2nc(C3CCCCC3)sc2n1	-2.2%	15.4%	-10.3%	-10.0%	9.9%[59 µM]
CN(C)c1ccc(C(CNS(=O)(=O)c2cccc([N+](=O)[O-])c2)N2CCOCC2)cc1 (centres undefined)	2.4%	-4.9%	-35.8%	?	1.5%[0.501 µM]
Cc1c(Cl)cccc1NC(=O)CCn1nc(C)c2c(C)n(-c3ccccc3)nc2c1=O	-19.0%	42.1%	1.4%	-0.3%	-0.5%[59 µM]
Cc1cccc(CNC(=O)c2cccc(NC(=O)N3CCSc4ncccc43)c2)c1	-3.7%	43.6%	-20.4%	2.8%	0.3%[59 µM]
O=C(O)c1cn(-c2ccc(N3CCCC3)c(F)c2)c2c(F)c(F)c(F)cc2c1=O	-20.8%	4.5%	-37.8%	?	44.7µM*
CCOC(=O)C1=C(C)NC2=C(C(=O)c3ccccc32)C1c1cccc2ccccc12 (centres undefined)	-24.4%	?	35.5µM*	20µM*	-36.5%[12.7 µM]
O=C(CSc1nnc(Cc2cc(=O)[nH]c(=O)[nH]2)n1-c1ccc(F)cc1)NC1CCCC1	-8.5%	54.0%	-1.3%	-0.7%	79.4µM*
C#CCOCCOCCOCCNc1nc(N2CCN(C(=O)[C@H](CCCN=C(N)N)n3cc(C(N)[C@@H](C)CC)nn3)CC2)nc(N2CCN(C(=O)[C@H](CC(N)=O)n3cc([C@@H](N)CC(N)=O)nn3)CC2)n1 (some centres undefined)	7.8%	5.6%	.	22.4µM*	.
Cc1ccc(S(=O)(=O)N2[C@@H](c3ccc(Cl)cc3)C(C(=O)O)=CC[C@H]2c2ccc(C(C)C)cc2)cc1	46.9%	15.1%	79.4µM*	-18.0%	14.5%[2.33 µM]
Cc1cccc(O)c1C	15.7%	20.9%	.	-17.7%	.
COc1cccc(N=CNc2cccc(OC)c2)c1	-5.6%	-19.7%	.	50.1µM*	.
COc1ccc(N2CCN(C(=O)c3ccc(CSc4ccccc4)cc3)CC2)cc1	17.8%	?	44.7µM*	?	?
CCn1nc(CC(=O)Nc2nnc(CC(=O)N3CCCCC3)s2)c2ccccc2c1=O	58.4%	36.8%	?	2.7%	?
Cc1cccc(NC(c2cccc(Cl)c2)c2ccc3cccnc3c2O)n1 (centres undefined)	0.1%	31.0%	10µM*	15.8µM*	-41.1%[59 µM]
O=C(Oc1ccccc1)n1c(=S)oc2ccccc21	27.4%	-11.7%	-4.4%	20µM*	3.55µM*
O=[N+]([O-])c1ccc(Cl)c(/C=N/N2CCN(c3ccccc3)CC2)c1	3.5%	?	11.2µM*	10µM*	31.6µM*
O=C(Cc1ccccc1)N(Cc1cccnc1)c1nc2c(F)cccc2s1	3.1%	25.6%	-6.4%	39.8µM*	6.4%[59 µM]
O=c1[nH]c2ccc(NCc3ccc(-c4ccccc4F)o3)cc2[nH]1	0.0%	27.9%	-10.0%	-15.9%	-24.9%[59 µM]
Cc1ccc(C)c(OCCn2cc(C(=O)c3cccs3)c3ccccc32)c1	7.8%	38.8%	6.0%	4.8%	24.4%[59 µM]
O=C1c2ccccc2C(Nc2ccc3c(c2)OCO3)N1Cc1ccco1 (centres undefined)	5.0%	?	44.7µM*	56.2µM*	10µM*
COC(=O)c1cc2oc(C)cc2n1CC(=O)Nc1cc(Cl)ccc1OC	0.4%	47.5%	1.1%	-23.3%	-4.3%[59 µM]
SMILES	GLS inh	HP1b chromo inh	BAZ2B inh	JMJD2A Tudor inh	G9a inh
CC1=C[C@H](C)[C@H](c2c(F)cccc2Cl)CC1=O	-0.6%	40.6%	7.7%	-0.7%	53.5%
S=c1[nH]nc(NCCCN2CCOCC2)s1	?	?	31.6µM*	3.55µM*	1.26µM*
CCN(CC)C(=O)Cn1c(=O)n(-c2ccc(OC)cc2OC)c(=O)c2c(C)c(C(=O)N(CC)CC)sc21	4.4%	59.0%	13.4%	-16.0%	15.5%[59 µM]
N#Cc1cc(-c2ccccc2)cnc1Cl	-0.6%	35.0%	49.9%	7.1%	-13.0%[59 µM]
CCOc1cccc(C(=O)N(Cc2ccc(C(C)C)cc2)C2CCS(=O)(=O)C2)c1 (centres undefined)	7.1%	19.7%	4.6%	-9.3%	-5.2%[59 µM]
COc1ccccc1C(=O)N1CCC(N2CCN(c3ccccc3OC)CC2)CC1	-4.2%	?	50.1µM*	17.8µM*	7.94µM*
CC1(C)C=Cc2c(ccc3c2OC[C@H](c2ccc(O)cc2O)C3)O1	18.8%	-20.0%	50.1µM*	50.1µM*	4.3%[2.33 µM]
COc1ccccc1CNC(=O)C1CCN(C2=NS(=O)(=O)C(c3ccc(C)c(C)c3)=C2C)CC1	-30.1%	37.7%	3.4%	56.2µM*	-2.6%[59 µM]
C#CCN(C)CC/C=C1\c2ccccc2CSc2ccccc21	-18.1%	-20.1%	?	-4.6%[11.4 µM]	14.1µM*
O=C(COc1ccc(-c2ccccc2)cc1)N1CCN(S(=O)(=O)Cc2ccccc2)CC1	2.6%	20.9%	-0.4%	-9.0%	15.1%[59 µM]
O=C1/C(=C/c2cccs2)N=C(c2cccs2)N1Nc1ccccc1	9.4%	-16.8%	?	?	50.1µM*
COc1cc(-c2nc(SCC(=O)Nc3ccc4c(c3)OCO4)c(-c3ccccc3)[nH]2)cc(OC)c1OC	-13.1%	?	?	?	11.2µM*
COc1ccc(C(=O)N2CCC3(CCCN(c4ncccn4)C3)CC2)cc1	.	.	.	.	5.5%[12.7 µM]
COc1ccc(C)c2sc(N(CCCN(C)C)C(=O)CS(=O)(=O)c3ccc(F)cc3)nc12	6.7%	14.2%	-3.0%	-15.7%	3.2%[59 µM]

Assay outcomes (PubChem)
